According to PubChem BioAssay (Tox21):
Values joined by “and” are separate entries in the source; they are usually repeats but may differ in a detail not shown here. Equal values may be shown once. Inconclusive results are not listed. Entries that show only a call come without a potency. Where a structure was tested more than once in an assay, its records may differ in their call. Active and inactive are the calls of the source. Unless noted, the call rests on the fitted dose curve; in most records, active means well fitted curve in the direction sought with a large enough effect in the repeat runs; inconclusive means weak or mixed curves; inactive means no such curve, though single readings can be large; an effect the other way counts as inactive or inconclusive.

Legend:
[1] = qHTS assay for small molecule agonists of the p53 signaling pathway (AID 651631; calls by dose curve; further: nearly all actives have a fitted effect of over 15% in size; further: potency means the concentration at half of the fitted maximal effect)
Outline: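 HCT-116 p53RE-bla reporter line, 16 h compound treatment at 37 °C, then fluorescence after 2 h with B/G FRET substrate.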

[2] = qHTS assay for small molecules that induce genotoxicity in human embryonic kidney cells expressing luciferase-tagged ATAD5 (AID 651632); further: nearly all actives have a fitted effect of over 15% in size
Outline: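 Luminescent reporter readout, HEK293T ATAD5-luc line: 16 hr drug exposure (37C, 5% CO2) followed by Amplite, 30 min RT.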

[3] = qHTS assay for small molecule agonists of the p53 signaling pathway - cell viability (AID 651633; calls by dose curve; further: nearly all actives have a fitted effect of over 30% in size; further: potency means the concentration at half of the fitted maximal effect)
Outline: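 p53RE-bla cells, seeded at 4,000 per well and rested 5 h at 37 C/5% CO2, received compounds in DMSO for 16 h at 37 C. CellTiter-Glo was then added, and luminescence was read after 30 min at room temperature to gauge cytotoxicity.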

[4] = qHTS assay for small molecules that induce genotoxicity in human embryonic kidney cells expressing luciferase-tagged ATAD5 - cell viability (AID 651634; calls by dose curve; further: nearly all actives have a fitted effect of over 25% in size)
Outline: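 Viability read: CellTiter-Fluor fluorescence, 30 min at 37C. Cells: HEK293T, luciferase-tagged ATAD5. Exposure: 15.5 hr, 37C, 5% CO2, compound or DMSO vehicle.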

[5] = qHTS assay for small molecule disruptors of the mitochondrial membrane potential - cell viability (AID 720634; calls by dose curve;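 further: human HepG2 liver cancer cells; series mostly up to about 83 µM; nearly all actives have a fitted effect of over 20% in size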)
Outline: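 HepG2, 1 hr compound, 37 C. ATP luminescence via CellTiter-Glo, 30 min RT, same well as m-MPI.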

[6] = qHTS assay to test for compound auto fluorescence at 590 nm (red) in HepG2 cells (AID 720674)
Outline: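 Compound auto-fluorescence is scored relative to Rose Bengal sodium, measured at 540/590 nm in live HepG2 cultures after 1 hr compound contact (37 C, 5% CO2).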

[7] = qHTS assay to test for compound auto fluorescence at 460 nm (blue) in HEK293 cells (AID 720678)
Outline: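 HEK293 cells (2,000 per well, medium with 10% dialyzed FBS) attached for 4-5 hr at 37C, then received compound and stood overnight at 37C, 5% CO2. Blue fluorescence was read at Ex/Em 405/460 nm and expressed relative to triamterene.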

[8] = qHTS assay to test for compound auto fluorescence at 590 nm (red) in HEK293 cells (AID 720679)
Outline: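 HEK293 cells (2,000/well, medium with 10% dialyzed FBS) attached for 4-5 hr at 37C, received 23 nL compound and were incubated overnight at 37C, 5% CO2. Red fluorescence was then read at 540/590nm Ex/Em, referenced to Rose Bengal sodium.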

[9] = qHTS assay to test for compound auto fluorescence at 535 nm (green) in HepG2 cells (AID 720675)
[10] = qHTS assay for small molecule disruptors of the mitochondrial membrane potential (AID 720635); further: potency means the concentration at half of the fitted maximal effect
Outline: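 HepG2 cells (2,000/well) attached overnight at 37C, then took compound for 1 hr at 37C, 5% CO2. Mito-MPS dye was added for 30 min; fluorescence was read at 490/535 nm (monomers) and 540/590 nm (aggregates).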

CC(=O)c1ccc2c(c1)N(CCCN1CCC(CCO)CC1)c1ccccc1S2
Potency [1]: inactive | Potency [2]: inactive | Potency [3]: inactive | Potency [4]: inactive | Potency [5]: inactive | fluorescence, relative to Rose Bengal [6]: -0.311% [at 18.6 µM] (inactive) | fluorescence, % of triamterene [7]: -0.0315% [at 18.6 µM] (inactive) | fluorescence, % of fluorescent control [8]: -0.278% [at 18.6 µM] (inactive)

C[C@H](CCC(=O)O)[C@H]1CC[C@H]2[C@@H]3CC[C@@H]4C[C@H](O)CC[C@]4(C)[C@H]3C[C@H](O)[C@]12C
Potency [1]: inactive | Potency [2]: inactive | Potency [3]: inactive | Potency [4]: inactive | Potency [5]: inactive | Potency [6]: inactive | Potency [9]: inactive | outcome [7]: inactive | Potency [8]: inactive

CN(C)c1ccc(C(c2ccccc2)c2ccc(N(C)C)cc2)cc1
Potency [1]: inactive | Potency [2]: inactive | Potency [3]: inactive | Potency [4]: inactive | Potency [6]: inactive | Potency [9]: inactive | outcome [7]: inactive | Potency [8]: inactive

Nc1cccc([N+](=O)[O-])c1
Potency [1]: inactive | Potency [2]: inactive | Potency [3]: inactive | Potency [4]: inactive | Potency [5]: inactive | Potency [6]: inactive | Potency [9]: inactive | outcome [7]: inactive | Potency [8]: inactive

CCNc1cc(O)ccc1C
Potency [1]: inactive | Potency [2]: inactive | Potency [3]: inactive | Potency [4]: inactive | Potency [5]: inactive | Potency [9]: inactive | outcome [7]: inactive | Potency [8]: inactive

CN(C)c1ccc(CCO)cc1
Potency [1]: inactive | Potency [2]: inactive | Potency [3]: inactive | Potency [4]: inactive | Potency [10]: inactive | Potency [9]: inactive | outcome [7]: inactive | Potency [8]: inactive

CC(=O)[O][Al][O]C(C)=O
Potency [1]: inactive | Potency [2]: inactive | Potency [3]: inactive | Potency [4]: inactive | Potency [5]: inactive | Potency [6]: inactive | outcome [7]: inactive | Potency [8]: inactive

CC(=O)NO
Potency [1]: inactive | Potency [2]: inactive | Potency [3]: inactive | Potency [4]: inactive | Potency [6]: inactive | outcome [7]: inactive | Potency [8]: inactive

CCCCC(=O)OCC(=O)[C@H]1[C@H](C)C[C@H]2[C@@H]3C[C@H](F)C4=CC(=O)C=C[C@]4(C)[C@@]3(F)[C@@H](O)C[C@@]21C
Potency [1]: inactive | Potency [2]: inactive | Potency [3]: inactive | Potency [4]: inactive | Potency [6]: inactive | Potency [9]: inactive | outcome [7]: inactive | Potency [8]: inactive

C#C[C@]1(O)CC[C@H]2[C@@H]3CCc4cc(OC5CCCC5)ccc4[C@H]3CC[C@@]21C
Potency [1]: inactive | Potency [2]: inactive | Potency [3]: inactive | Potency [4]: inactive | Potency [5]: inactive | Potency [6]: inactive | Potency [9]: inactive | outcome [7]: inactive | Potency [8]: inactive

c1ccc(CNCCNCc2ccccc2)cc1
Potency [1]: inactive | Potency [2]: inactive | Potency [3]: inactive | Potency [4]: inactive | Potency [9]: inactive | outcome [7]: inactive | Potency [8]: inactive

CN1CCN(C(c2ccccc2)c2ccccc2)CC1
Potency [1]: inactive | Potency [2]: inactive | Potency [3]: inactive | Potency [4]: inactive | fluorescence, relative to Rose Bengal [6]: 0.313% [at 18.6 µM] (inactive) | fluorescence, % of triamterene [7]: -0.0167% [at 18.6 µM] (inactive) | fluorescence, % of fluorescent control [8]: -0.0303% [at 18.6 µM] (inactive)

CCOC(=O)Cc1cccc2ccccc12
Potency [1]: inactive | Potency [2]: inactive | Potency [3]: inactive | Potency [4]: inactive | Potency [5]: inactive | Potency [6]: inactive | outcome [7]: inactive | Potency [8]: inactive

OCc1cc(C(O)CNCCCCCCOCCCCc2ccccc2)ccc1O (stereo unspecified)
Potency [1]: inactive | Potency [2]: inactive | Potency [3]: inactive and 26.6 µM (active) | Potency [4]: inactive | Potency [5]: inactive | Potency [9]: inactive | outcome [7]: inactive | Potency [8]: inactive

O=C(O)c1ccccc1Cl
Potency [1]: inactive | Potency [2]: inactive | Potency [3]: inactive | Potency [4]: inactive | Potency [5]: inactive | Potency [6]: inactive | Potency [9]: inactive | outcome [7]: inactive | Potency [8]: inactive

O=S(c1cc(Cl)cc(Cl)c1O)c1cc(Cl)cc(Cl)c1O
Potency [1]: 8.41 µM (active) | Potency [2]: inactive | Potency [3]: 3.35 µM (active) | Potency [4]: inactive | Potency [9]: inactive | outcome [7]: inactive | Potency [8]: inactive

CN(C)C(=O)NC1(c2ccccc2)CCN(CC[C@@]2(c3ccc(F)c(F)c3)CN(C(=O)c3ccccc3)CCO2)CC1
Potency [1]: inactive | Potency [2]: inactive | Potency [3]: inactive | Potency [4]: inactive | Potency [5]: inactive | Potency [6]: inactive | outcome [7]: inactive | Potency [8]: inactive

CCCCCCCCCOS(=O)(=O)O
Potency [1]: inactive | Potency [2]: inactive | Potency [3]: inactive | Potency [4]: inactive | Potency [5]: inactive | outcome [7]: inactive | Potency [8]: inactive

COC(=O)C1=C(C)NC(COC(N)=O)=C(C(=O)OC(C)C)C1c1cccc(Cl)c1Cl (stereo unspecified)
Potency [1]: 16.8 µM (active) | Potency [2]: inactive | Potency [3]: inactive | Potency [4]: inactive | Potency [10]: 26.6 µM (active) | Potency [6]: inactive | Potency [9]: inactive | Potency [8]: inactive

Nc1c(CC(=O)O)cccc1C(=O)c1ccc(Br)cc1
Potency [1]: inactive | Potency [2]: inactive | Potency [3]: inactive | Potency [4]: inactive | Potency [5]: inactive | Potency [6]: inactive | Potency [9]: inactive | outcome [7]: inactive | Potency [8]: inactive

O=P(O)(OCc1ccccc1)OCc1ccccc1
Potency [1]: inactive | Potency [2]: inactive | Potency [3]: inactive | Potency [4]: inactive | Potency [6]: inactive | Potency [9]: inactive | outcome [7]: inactive | Potency [8]: inactive

O=C1c2ccccc2S(=O)(=O)N1CCCCN1CCN(c2ncccn2)CC1
Potency [1]: inactive | Potency [2]: inactive | Potency [3]: inactive | Potency [4]: inactive | Potency [10]: inactive | Potency [6]: inactive | Potency [9]: inactive | outcome [7]: inactive | Potency [8]: inactive

NCC(=O)O
Potency [1]: inactive | Potency [2]: inactive | Potency [3]: inactive | Potency [4]: inactive | Potency [10]: inactive | Potency [6]: inactive | Potency [9]: inactive | outcome [7]: inactive | Potency [8]: inactive

CCCCc1ncc(/C=C(\Cc2cccs2)C(=O)O)n1Cc1ccc(C(=O)O)cc1
Potency [1]: inactive | Potency [2]: inactive | Potency [3]: inactive | Potency [4]: inactive | Potency [6]: inactive | Potency [9]: inactive | outcome [7]: inactive | Potency [8]: inactive

CC(C)CC(=O)C1C(=O)c2ccccc2C1=O
Potency [1]: inactive | Potency [2]: inactive | Potency [3]: inactive | Potency [4]: inactive | Potency [10]: 4.33 µM (active) | Potency [6]: inactive | Potency [9]: inactive | outcome [7]: inactive | Potency [8]: inactive

O=C(O)c1ccco1
Potency [1]: inactive | Potency [2]: inactive | Potency [3]: inactive | Potency [4]: inactive | Potency [10]: inactive | Potency [6]: inactive | outcome [7]: inactive | Potency [8]: inactive
